Experimental data from PubChem BioAssay AID2314 (National Center for Advancing Translational Sciences (NCATS), 2010).
The whole screen tested about 300,000 compounds, of which about 37,000 (12%) were called active. The entries come from a sample that favours actives as a whole. Values without a mark were called inactive. Rule as the data show it: active = max response mostly above about 13% (no sharp cut-off); inactive = mostly below about 14%.

Test: Cycloheximide Counterscreen for Small Molecule Inhibitors of Shiga Toxin; also: read at 38.3 µM for the half of the compounds with a filed dose; 0% is about no effect
Conditions: cell reporter, cycloheximide protein synthesis inhibition counterscreen; hits give high values

Row | Structure (SMILES) | max response
1 | O=C(NN1C(=O)C2C(C1=O)C1C=CC2C12CC2)c1ccccc1Cl (configuration not stated) | 0.62%
2 | COc1cc(NC(=S)NCc2ccco2)c(OC)cc1Cl | -2.3%
3 | O=c1c2ccccc2nc(/C=C/c2ccco2)n1-c1ccccc1O | 24.2% (active)
4 | C=CCn1c(CNC(=O)c2ccco2)nnc1SCC(=O)c1ccc(OC)cc1 | 0.446%
5 | C[C@H](NC(=O)C1CC(=O)N(c2ccc3c(c2)OCCO3)C1)C(=O)N1CCC(C(=O)O)CC1 (some centres not stated) | 7.17%
6 | COC(=O)C1=CN(Cc2ccc(OC)c(OC)c2)C=C(C(=O)OC)C1c1cccs1 | 8.87%
7 | Cc1c(C(=O)OC(C)C)sc(NC(=O)c2cccnc2)c1C#N | 1.72%
8 | CCCCNC(=O)CN1C(=O)NC(Cc2ccccc2)(Cc2ccccc2)C1=O | -4.58%
9 | O=C(/C=C/c1ccc2c(c1)OCCO2)c1ccc(O)cc1 | 36.6% (active)
10 | O=C(Nc1cc(=O)[nH]c2ncnn12)c1ccccc1Cl | -7.22%
11 | O=S(=O)(NC1CC2CCC1C2)c1ccc(Cl)cc1 (configuration not stated) | -1.85%
12 | CCOC(=O)CN1C(=O)C(=O)c2cc(C)ccc21 | -1.86%
13 | Cc1ccc(-c2nnc(-n3nnc4ccccc43)c3ccccc23)cc1 | 9.11%
14 | COc1ccccc1N1CCN(c2ncnc3sc(C)c(-c4ccccc4)c23)CC1 | 23.3%
15 | CCOc1ccccc1CN1CCN(C2CCC2)CC1CCO (configuration not stated) | -0.61%
16 | Cc1ccc(C(=O)N2CCCCCC2)cc1Br | 10.4%
17 | O=C(Nc1ccccc1C(=O)N1CCCCC1)c1ccco1 | -0.706%
18 | CCC1OC(c2ccc([N+](=O)[O-])cc2)=Nc2ccccc21 (configuration not stated) | -5.5%
19 | O=C(Cc1ccc(Cl)cc1)NC1CCS(=O)(=O)C1 (configuration not stated) | -0.92%

Row | Structure (SMILES) | max response
20 | O=C(NC(=S)Nc1cccc2c(O)cccc12)c1cccc(Br)c1 | -1.87%
21 | CC(c1nnc(SCC(=O)Nc2sccc2C#N)n1-c1ccc(Cl)cc1)N(C)C (configuration not stated) | -5.17%
22 | O=C1C2CCCN2C(=O)N1CCCCN1CCN(c2cccc(C(F)(F)F)c2)CC1 (configuration not stated) | -0.302%
23 | COc1ccc(NC(=O)CCCC2CCCCC2)c(OC)c1 | 31.1% (active)
24 | O=C(O)CC/C(=N\NC(=O)c1ccc(F)cc1)c1ccc(Br)cc1 | 35% (active)
25 | Cc1ccc(S(=O)(=O)c2c[nH]c3ccc(Cl)cc3c2=O)cc1 | -0.873%
26 | CCN1CC(CN(C)Cc2nc(-c3ccc(Cl)cc3)no2)CC1=O (configuration not stated) | 6.16%
27 | CCOc1nc(-c2ccc(OC)cc2)ccc1-c1noc(-c2cc(OC)c(OC)c(OC)c2)n1 | 8.08%
28 | Cc1cc(C)c(C#N)c(SCC(=O)Nc2ccccc2)n1 | 14% (active)
29 | Clc1ccc(C2=CSC3=Nc4cccc5cccc(c45)N23)cc1 | 11.3% (active)
30 | Cc1ccc(OC(=O)c2c(C)nn(-c3ccccc3)c2C)cc1 | 47.6% (active)
31 | Cc1cc(C)nc(NNC2=CC(=O)CC(C)(C)C2)n1 | 2.37%
32 | Cc1ccc(SCCC(=O)NC(C(C)C)C(C)C)cc1 | 1.28%
33 | O=[N+]([O-])c1ccc(O)c(/C=N/Nc2ccccc2[N+](=O)[O-])c1 | 15.6% (active)
34 | C=CCc1cccc2cc(C(=O)Nc3ccc(NC(C)=O)cc3)c(=O)oc12 | 7.03%
35 | O=c1ccc(-c2ccc(S(=O)(=O)Nc3ccccc3)o2)n[nH]1 | -12.6%
36 | Cn1c(=NC(=O)C2CC2)sc2cc(F)cc(F)c21 | -0.185%
37 | CC1=NN(C(N)=S)C(=O)C1N=Nc1cc(Cl)ccc1Cl (configuration not stated) | 4.61%
38 | COc1ccc2nc(NC(=O)[C@@H]3CCCN3C(=O)c3cccs3)sc2c1 | 15.2% (active)

Row | Structure (SMILES) | max response
39 | CCn1c(SCC(=O)NC2CC2)nnc1-c1ccncc1 | 5.06%
40 | CN1CCNC(=O)C1CC(=O)NCCC1=CCCCC1 (configuration not stated) | 6.87%
41 | Cc1ccc(C)n1-c1ccncc1 | -5.57%
42 | O=c1oc(-c2ccco2)nc2sc3c(c12)CCCCC3 | 15% (active)
43 | CCC1=Nc2cc(C(=O)NCCN3CCCC3)ccc2Sc2ccc(C)cc21 | 14.2%
44 | Cc1ccc(-c2csc(NC(=O)Cn3[nH]c(=O)c4ccccc4c3=O)n2)cc1 | 11.5%
45 | CCN(C(=O)CSc1nc2ccccc2n1CC)C1CCS(=O)(=O)C1 (configuration not stated) | 1.92%
46 | O=C(CCN1CCCCC1)N=Nc1c(O)[nH]c2ccccc12 | 2.5%
47 | Cc1ccc(S(=O)(=O)N(C)c2nc3ccccc3n3c(C(C)C)nnc23)cc1 | 1.55%
48 | O=S(=O)(NC1CC1)c1ccc2c3c(cccc13)CC2 | -1.96%
49 | COc1cc(/C=C/C(=O)OCC(=O)N2CCOCC2)ccc1OCC#N | -1.28%
50 | O=C(CCc1ccccc1F)N1CCN(c2ccccc2)CC1 | 0.391%
51 | COc1ccc(Cc2nnc(SCC(=O)Nc3ccc(C)c(C)c3)o2)cc1OC | -0.716%
52 | CC1(c2ccc3ccccc3c2)NC(=O)N(CC(N)=O)C1=O (configuration not stated) | -1.55%
53 | Cn1nc(C(F)(F)F)cc1C(=O)O | -2.03%
54 | CCOc1cc(/C=C2/N=C(c3ccc(C(C)(C)C)cc3)OC2=O)cc(Cl)c1OS(C)(=O)=O | -4.6%
55 | CSc1ccc(C#N)cc1NC(=O)c1cccc(Cl)c1 | -1.93%
56 | CNC(=O)c1cc2c(ccc3ccccc32)oc1=N | 18.4%
57 | CCOC(=O)c1sc(/N=C/C2=C(O)CC(C)(C)CC2=O)c(C(=O)OCC)c1C | 65.5% (active)
